Experimental findings from PubChem BioAssay (Tox21) are described below.

A short description of assay [1]: Human pregnane X receptor (PXR) small molecule agonists, qHTS cell viability counter screen (AID 1346977). Note: nearly all actives have a fitted effect of over 50% in size. In short, it runs like this:
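Tox21 qHTS format; PXR-Luc HepG2, 2,000/well, charcoal-stripped FBS 5%. Cpd exposure 24hr. Read: CellTiter-Fluor fluorescence, multiplexed with luciferase.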

Assay [2] in a line: Caspase-3/7 induction in HepG2 cells by small molecules, qHTS assay (AID 1346978). Note: nearly all actives have a fitted effect of over 15% in size. In short, it runs like this:
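Wild-type HepG2 cells (2,000/well) were settled 5 h at 37 C, 5% CO2, then exposed to compounds in DMSO for 17 h. Caspase-3/7 activity was read by luminescence 30 min after adding Caspase-Glo 3/7 reagent at room temperature.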
In general terms: Quantitative high-throughput screening tests each substance at several concentrations.

Assay [3] in a line: Caspase-3/7 induction in CHO-K1 cells by small molecules, qHTS cell viability counter screen (AID 1346979). Note: nearly all actives have a fitted effect of over 35% in size. Note: potency is the fitted concentration of half-maximal effect. In short, it runs like this:
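CellTiter-Fluor viability check, qHTS format: wild-type CHO-K1, 16hr compound treatment, 1hr reagent incubation, fluorescence read.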

A short description of assay [4]: Caspase-3/7 induction in CHO-K1 cells by small molecules, qHTS assay (AID 1346980). Note: nearly all actives have a fitted effect of over 15% in size. Summed up: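 Wild-type cells were seeded at 1,500 per well and settled 5 hr at 37 C, 5% CO2, then exposed to DMSO-dissolved compounds for 17 hr. Caspase-Glo 3/7 reagent was added, and luminescence was read after 30min at room temperature.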
Assay [5] in a line: Caspase-3/7 induction in HepG2 cells by small molecules, qHTS cell viability counter screen (AID 1346981). Note: series mostly up to about 92 µM; nearly all actives have a fitted effect of over 30% in size. Summed up:
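The parent HepG2 line is plated at 2,000 cells per well and rested 5 hr before compound pinning from DMSO stocks. Following a 16-hr treatment at 37 C, a fluorogenic live-cell substrate (CellTiter-Fluor) reports viability after 1 hr.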

The target in assay [6] is Nuclear receptor subfamily 1 group I member 2 (Homo sapiens) (UniProt O75469). The experiment in a line: Human pregnane X receptor (PXR) small molecule agonists, qHTS assay (AID 1346982). Note: nearly all actives have a fitted effect of over 35% in size. Note: potency is the fitted concentration of half-maximal effect. Summed up:
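After plating in 5% charcoal-stripped FBS and a 5 hr rest, PXR-Luc HepG2 cells received compounds in DMSO. Following 24 hr at 37 C, ONE-Glo was added and light output read.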

Assay [7] has as its target Cytochrome P450 2D6 (Homo sapiens) (UniProt P10635). In words: Cytochrome P450 Family 2 Subfamily D Member 6 (CYP2D6) small molecule antagonists: luciferase reporter qHTS assay (AID 1671196). Note: nearly all actives have a fitted effect of over 50% in size. Note: potency is the fitted concentration of half-maximal effect. In short, it runs like this: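 Quantitative HTS of Tox21 chemicals against CYP2D6 using a luminescent proluciferin substrate. After NADPH addition, 1 h room-temperature reaction; luminescence recorded 20 min post detection reagent.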

The target in assay [8] is Cytochrome P450 2C19 (Homo sapiens) (UniProt P33261). The experiment in a line: Cytochrome P450 Family 2 Subfamily C Member 19 (CYP2C19) small molecule antagonists: luciferase reporter qHTS assay (AID 1671197). Note: nearly all actives have a fitted effect of over 65% in size. Note: potency is the fitted concentration of half-maximal effect. Summed up:
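Inhibition of CYP2C19 was scored from loss of luminescence in a P450-Glo proluciferin substrate assay, NADPH-started and run 1 h at 37C, with ketoconazole as positive control.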
For orientation: Reporter assays use an easily measured gene product as a stand-in for the process of interest.

Assay [9] addresses Cytochrome P450 2C9 (Homo sapiens) (UniProt P11712). The experiment in a line: Cytochrome P450 Family 2 Subfamily C Member 9 (CYP2C9) small molecule antagonists: luciferase reporter qHTS assay (AID 1671198). Note: nearly all actives have a fitted effect of over 50% in size. Note: potency is the fitted concentration of half-maximal effect. In short, it runs like this: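 CYP2C9 activity was measured with a P450-Glo proluciferin substrate. Enzyme–substrate mix was held with compound for 10 min at room temperature, then NADPH regeneration solution was added for 1 h at 37C. Luciferin product was read as luminescence.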

The target in assay [10] is Cytochrome P450 1A2 (Homo sapiens) (UniProt P05177). The experiment in a line: Cytochrome P450 Family 1 Subfamily A Member 2 (CYP1A2) small molecule antagonists: luciferase reporter qHTS assay (AID 1671199). Note: nearly all actives have a fitted effect of over 50% in size. Note: potency is the fitted concentration of half-maximal effect. In short, it runs like this: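 Quantitative high-throughput format using the P450-Glo CYP1A2 system. Reaction initiated by NADPH regeneration solution, 1 h at room temperature, then stopped with detection reagent; luminescence measured 20 min later.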

The target of assay [11] is Cytochrome P450 3A4 (Homo sapiens) (UniProt P08684). In words: Cytochrome P450 Family 3 Subfamily A Member 4 (CYP3A4) small molecule antagonists: luciferase reporter qHTS assay (AID 1671201). Note: nearly all actives have a fitted effect of over 50% in size. Note: potency is the fitted concentration of half-maximal effect. In short, it runs like this:
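Proluciferin-to-luciferin conversion by CYP3A4, NADPH-regenerated, 1 h RT; luminescence read as RLU. Ketoconazole as control.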

Assay [12] addresses Thyrotropin-releasing hormone receptor (Homo sapiens) (UniProt P34981). The experiment in a line: qHTS assay to identify small molecule agonists of the thyrotropin-releasing hormone receptor (TRHR) signaling pathway (AID 1346891; calls by dose curve; note: series mostly up to about 58 µM). Summed up: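 Screening of agonists relied on calcium signalling in HEK293 cells expressing human TRHR: dye loading 2 h at 37 °C preceded compound addition and a 3-min fluorescence time course.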

Assay [13] deals with Voltage-gated inwardly rectifying potassium channel KCNH2 (Homo sapiens) (UniProt Q12809). The experiment in a line: Human Ether-a-go-go-Related Gene (hERG) channel small molecule antagonists: fluorescence cell-based qHTS assay (AID 1671200). Note: nearly all actives have a fitted effect of over 50% in size. Note: potency is the fitted concentration of half-maximal effect. In short, it runs like this:
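Kinetic two-minute fluorescence traces, sampled at 1 s, were collected following thallium stimulus of U2OS cells (1000 per well) that had been cultured overnight at 37 C and loaded with FluxOR II.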
On the technique in general: hERG is a cardiac potassium channel; its block is linked to QT prolongation.

For assay [14], the target named is Nuclear receptor subfamily 1 group I member 2 (Rattus norvegicus) (UniProt Q9R1A7). In words: Rat pregnane X receptor (rPXR) activation by small molecules, qHTS assay (AID 1346983). Note: nearly all actives have a fitted effect of over 20% in size. Conditions: rPXR luciferase reporter cells, One-Glo luminescence, 24 h; max activation: stronger effect = higher value. In short, it runs like this: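 Cell-based rPXR luciferase reporter assay, 2,000 cells per well, rested 5hr at 37 C before compound addition in DMSO, then 24 hr at 37 C. One-Glo reagent was added and luminescence read after 30 min at room temperature.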

In assay [15] the target is Nuclear receptor subfamily 1 group I member 2 (Homo sapiens) (UniProt O75469). In words: Human pregnane X receptor (PXR) activation by small molecules, qHTS assay (AID 1346985). Note: nearly all actives have a fitted effect of over 40% in size. In short, it runs like this:
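DPX-2 cells (HepG2 co-transfected with a PXR response element and a CYP3A4-promoter luciferase construct) were seeded at 2,000 per well, rested 5 hr at 37C, then exposed to DMSO-dissolved compounds for 24 hr. Activation was read as luciferase luminescence.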

Molecules are shown by their SMILES. A number with no mark means an inactive call. Inconclusive results are not listed. The source made the active and inactive calls. Unless noted, calls come from the whole dose curve; as a rule, active = well fitted curve in the direction sought with a large enough effect in the repeat runs; inconclusive = weak or mixed curves; inactive = no such curve, though single readings can be large; an effect the other way counts as inactive or inconclusive.
% is set by controls: 0 for no effect and ±100 for the full control effect.

Cytochrome P450 1A2 (Homo sapiens), sequence (P05177 whole entry, looked up): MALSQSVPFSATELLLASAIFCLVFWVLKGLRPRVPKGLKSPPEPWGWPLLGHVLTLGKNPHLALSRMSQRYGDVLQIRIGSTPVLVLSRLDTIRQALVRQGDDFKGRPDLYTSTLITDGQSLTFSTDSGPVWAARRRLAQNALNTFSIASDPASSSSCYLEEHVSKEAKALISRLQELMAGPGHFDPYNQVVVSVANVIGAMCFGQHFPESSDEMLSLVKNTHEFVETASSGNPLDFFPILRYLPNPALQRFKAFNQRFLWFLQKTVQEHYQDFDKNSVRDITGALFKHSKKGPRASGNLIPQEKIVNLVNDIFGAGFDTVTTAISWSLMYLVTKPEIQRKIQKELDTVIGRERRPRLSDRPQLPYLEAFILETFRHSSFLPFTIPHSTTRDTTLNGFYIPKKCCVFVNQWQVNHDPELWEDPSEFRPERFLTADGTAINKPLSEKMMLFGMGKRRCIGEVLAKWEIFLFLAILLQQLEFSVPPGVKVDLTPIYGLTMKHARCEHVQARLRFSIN
Cytochrome P450 2D6 (Homo sapiens), sequence (P10635 whole entry, looked up): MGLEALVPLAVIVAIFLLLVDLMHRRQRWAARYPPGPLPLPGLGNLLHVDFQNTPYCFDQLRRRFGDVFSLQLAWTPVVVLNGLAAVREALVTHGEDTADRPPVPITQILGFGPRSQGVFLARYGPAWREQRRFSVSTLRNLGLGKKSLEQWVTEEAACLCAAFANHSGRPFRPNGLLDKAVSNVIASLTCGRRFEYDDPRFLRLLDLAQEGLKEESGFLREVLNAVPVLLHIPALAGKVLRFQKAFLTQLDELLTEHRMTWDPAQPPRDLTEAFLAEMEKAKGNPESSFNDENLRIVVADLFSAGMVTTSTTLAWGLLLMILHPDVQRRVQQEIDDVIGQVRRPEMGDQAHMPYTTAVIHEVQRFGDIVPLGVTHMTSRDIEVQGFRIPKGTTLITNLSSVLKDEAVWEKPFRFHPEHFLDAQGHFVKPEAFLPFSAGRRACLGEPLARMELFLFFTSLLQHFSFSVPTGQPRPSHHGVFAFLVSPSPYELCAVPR
Nuclear receptor subfamily 1 group I member 2 (Homo sapiens), sequence (O75469 whole entry, looked up): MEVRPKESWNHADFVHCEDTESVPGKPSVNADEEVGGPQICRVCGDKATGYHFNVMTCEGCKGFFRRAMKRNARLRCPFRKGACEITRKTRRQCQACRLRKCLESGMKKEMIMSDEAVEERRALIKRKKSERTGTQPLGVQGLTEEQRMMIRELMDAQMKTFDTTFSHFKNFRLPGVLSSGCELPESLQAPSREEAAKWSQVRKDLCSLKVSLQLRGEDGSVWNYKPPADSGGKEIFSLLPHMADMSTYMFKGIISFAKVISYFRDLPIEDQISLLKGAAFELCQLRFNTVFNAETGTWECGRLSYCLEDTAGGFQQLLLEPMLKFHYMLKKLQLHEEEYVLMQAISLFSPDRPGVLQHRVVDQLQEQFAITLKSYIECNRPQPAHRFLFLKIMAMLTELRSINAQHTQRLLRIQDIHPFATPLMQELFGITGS
Cytochrome P450 2C19 (Homo sapiens), sequence (P33261 whole entry, looked up): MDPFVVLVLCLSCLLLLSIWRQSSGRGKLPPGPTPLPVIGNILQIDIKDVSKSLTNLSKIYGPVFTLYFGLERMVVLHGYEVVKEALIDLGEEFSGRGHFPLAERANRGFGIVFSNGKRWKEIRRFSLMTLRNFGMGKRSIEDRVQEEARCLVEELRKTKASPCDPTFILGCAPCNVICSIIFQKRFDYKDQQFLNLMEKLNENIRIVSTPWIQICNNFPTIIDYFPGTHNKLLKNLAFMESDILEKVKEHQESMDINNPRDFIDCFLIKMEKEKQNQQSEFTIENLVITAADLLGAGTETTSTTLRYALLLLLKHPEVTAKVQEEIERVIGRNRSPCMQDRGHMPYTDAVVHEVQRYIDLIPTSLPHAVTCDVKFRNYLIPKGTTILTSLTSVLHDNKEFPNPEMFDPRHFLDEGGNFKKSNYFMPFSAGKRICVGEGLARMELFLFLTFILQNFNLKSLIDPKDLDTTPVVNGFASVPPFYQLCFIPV
Cytochrome P450 3A4 (Homo sapiens), sequence (P08684 whole entry, looked up): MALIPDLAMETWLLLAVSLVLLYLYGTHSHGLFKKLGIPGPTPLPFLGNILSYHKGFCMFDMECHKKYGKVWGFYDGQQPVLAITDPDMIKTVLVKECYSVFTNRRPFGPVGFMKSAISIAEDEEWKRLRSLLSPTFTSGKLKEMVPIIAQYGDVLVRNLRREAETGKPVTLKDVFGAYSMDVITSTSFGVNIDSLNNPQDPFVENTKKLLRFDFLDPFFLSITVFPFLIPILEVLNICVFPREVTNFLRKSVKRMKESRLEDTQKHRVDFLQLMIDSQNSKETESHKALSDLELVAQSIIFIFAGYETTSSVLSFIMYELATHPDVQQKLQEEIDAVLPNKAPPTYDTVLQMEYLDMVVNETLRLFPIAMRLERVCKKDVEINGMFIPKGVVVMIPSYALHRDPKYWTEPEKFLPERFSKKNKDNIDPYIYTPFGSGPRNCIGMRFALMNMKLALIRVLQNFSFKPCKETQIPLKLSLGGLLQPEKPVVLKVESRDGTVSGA
Thyrotropin-releasing hormone receptor (Homo sapiens), sequence (P34981 whole entry, looked up): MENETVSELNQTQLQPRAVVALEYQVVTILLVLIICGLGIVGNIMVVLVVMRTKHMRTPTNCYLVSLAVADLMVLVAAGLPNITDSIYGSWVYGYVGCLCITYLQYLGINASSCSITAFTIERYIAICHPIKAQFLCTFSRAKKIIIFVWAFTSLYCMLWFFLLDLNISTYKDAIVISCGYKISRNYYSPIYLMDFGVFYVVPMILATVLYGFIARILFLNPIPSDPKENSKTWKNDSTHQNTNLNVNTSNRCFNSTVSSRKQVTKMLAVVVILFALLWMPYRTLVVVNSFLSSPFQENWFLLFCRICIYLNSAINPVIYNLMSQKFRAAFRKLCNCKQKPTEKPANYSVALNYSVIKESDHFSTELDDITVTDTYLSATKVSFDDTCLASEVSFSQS
Voltage-gated inwardly rectifying potassium channel KCNH2 (Homo sapiens), sequence (Q12809 whole entry, looked up): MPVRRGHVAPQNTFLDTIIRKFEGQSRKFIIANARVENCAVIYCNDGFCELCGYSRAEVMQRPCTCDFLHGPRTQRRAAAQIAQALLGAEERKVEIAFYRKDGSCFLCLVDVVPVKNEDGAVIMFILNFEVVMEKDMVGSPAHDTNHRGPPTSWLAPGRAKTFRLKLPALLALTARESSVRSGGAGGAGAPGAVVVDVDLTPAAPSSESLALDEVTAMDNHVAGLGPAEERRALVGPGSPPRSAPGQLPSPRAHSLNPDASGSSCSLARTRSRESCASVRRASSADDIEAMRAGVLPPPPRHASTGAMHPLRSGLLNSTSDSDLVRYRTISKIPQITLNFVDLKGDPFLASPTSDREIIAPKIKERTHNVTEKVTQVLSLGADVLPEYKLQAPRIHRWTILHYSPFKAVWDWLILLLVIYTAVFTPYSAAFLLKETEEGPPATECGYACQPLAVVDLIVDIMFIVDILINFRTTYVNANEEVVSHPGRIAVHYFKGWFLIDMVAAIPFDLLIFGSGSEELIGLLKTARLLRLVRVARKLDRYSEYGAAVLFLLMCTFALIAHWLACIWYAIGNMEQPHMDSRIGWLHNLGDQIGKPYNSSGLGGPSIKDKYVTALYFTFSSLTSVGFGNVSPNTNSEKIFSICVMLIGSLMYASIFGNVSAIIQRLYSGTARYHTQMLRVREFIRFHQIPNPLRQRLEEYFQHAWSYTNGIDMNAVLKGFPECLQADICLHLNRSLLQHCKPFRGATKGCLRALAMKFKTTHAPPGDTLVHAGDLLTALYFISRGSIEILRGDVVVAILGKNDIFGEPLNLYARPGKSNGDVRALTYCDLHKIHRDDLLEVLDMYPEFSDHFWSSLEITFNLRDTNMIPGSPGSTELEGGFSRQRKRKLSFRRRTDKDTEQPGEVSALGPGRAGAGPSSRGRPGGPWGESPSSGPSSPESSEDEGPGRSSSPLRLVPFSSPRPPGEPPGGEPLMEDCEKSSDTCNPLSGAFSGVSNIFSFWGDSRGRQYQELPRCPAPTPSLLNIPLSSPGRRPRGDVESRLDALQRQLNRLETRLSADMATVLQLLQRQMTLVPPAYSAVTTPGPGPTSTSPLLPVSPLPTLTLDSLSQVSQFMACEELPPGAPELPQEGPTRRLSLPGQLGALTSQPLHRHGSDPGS
Cytochrome P450 2C9 (Homo sapiens), sequence (P11712 whole entry, looked up): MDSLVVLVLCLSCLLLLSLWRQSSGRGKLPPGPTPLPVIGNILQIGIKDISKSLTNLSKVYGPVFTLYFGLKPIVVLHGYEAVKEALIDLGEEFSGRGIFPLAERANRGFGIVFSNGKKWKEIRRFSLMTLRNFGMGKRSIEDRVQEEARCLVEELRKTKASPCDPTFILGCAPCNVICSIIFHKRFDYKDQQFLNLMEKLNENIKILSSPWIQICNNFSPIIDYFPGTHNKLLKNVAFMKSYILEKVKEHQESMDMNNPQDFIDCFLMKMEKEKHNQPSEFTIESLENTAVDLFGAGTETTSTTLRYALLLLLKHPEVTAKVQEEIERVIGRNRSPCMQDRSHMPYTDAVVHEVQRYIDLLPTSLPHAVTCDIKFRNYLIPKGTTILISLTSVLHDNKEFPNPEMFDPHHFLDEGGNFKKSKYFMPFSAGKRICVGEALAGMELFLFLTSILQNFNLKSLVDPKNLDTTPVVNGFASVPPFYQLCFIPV
Nuclear receptor subfamily 1 group I member 2 (Rattus norvegicus), sequence (Q9R1A7 whole entry, looked up): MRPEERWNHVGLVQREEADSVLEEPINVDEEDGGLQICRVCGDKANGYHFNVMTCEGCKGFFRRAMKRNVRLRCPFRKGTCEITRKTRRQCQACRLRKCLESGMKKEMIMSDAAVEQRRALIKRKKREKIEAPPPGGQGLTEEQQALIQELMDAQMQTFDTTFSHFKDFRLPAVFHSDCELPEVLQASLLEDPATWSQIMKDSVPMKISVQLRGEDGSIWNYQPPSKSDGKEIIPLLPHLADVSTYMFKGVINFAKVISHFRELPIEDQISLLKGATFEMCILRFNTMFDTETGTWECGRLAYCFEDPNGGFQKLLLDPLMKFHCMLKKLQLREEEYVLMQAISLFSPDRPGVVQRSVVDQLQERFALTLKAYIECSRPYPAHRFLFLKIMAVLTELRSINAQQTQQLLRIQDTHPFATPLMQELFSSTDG

Regarding `O=C(/C=C/c1ccccc1)OCCCc1ccccc1`, the Potency entry in assay [1], in assay [2], in [3], in assay [5], in assay [6] and in assay [7] was “inactive” in each case. In addition, in assay [11], the Potency entry is “inactive”. In assay [4], the outcome was inactive. The Potency is 39.9 µM (active) in assay [8], 22.4 µM (active) in assay [9] and 12.6 µM (active) in assay [10].

Take `CC[C@@H]([C@H](C)O)n1ncn(-c2ccc(N3CCN(c4ccc(OC[C@@H]5CO[C@@](Cn6cncn6)(c6ccc(F)cc6F)C5)cc4)CC3)cc2)c1=O`: the Potency entry in assay [12] and in assay [10] was “inactive” throughout. Also, the results for the Potency in [3] and in assay [6] were 7.5 µM (active) and 10.6 µM (active), respectively. In addition, the compound was classed as inactive in [4].

As to `CSc1ccc(Oc2ccc(S(N)(=O)=O)cc2CN(C)C)cc1C`, the Potency result in [12], in assay [2] and in assay [5] was “inactive” in each case. Further, the compound was classed as inactive in [4]. The Potency was 19.3 µM (active) in assay [6], 35.6 µM (active) in assay [8], 63.3 µM (active) in [10] and 6.92 µM (active) in [13].

Turning to `OCC1CC=CCC1` (centres undefined), the Potency entry in assay [1], in assay [2], in assay [3], in assay [5], in [6] and in assay [7] was “inactive” each time. Further, the Potency entry in [8], in assay [9], in assay [10], in [13] and in assay [11] was “inactive” throughout. For the same compound, the compound was classed as inactive in [4].

In the case of `CC(CCO)CCc1ccccc1` (centres undefined), the Potency result in assay [1], in assay [2], in assay [3], in assay [5], in assay [6] and in assay [7] was “inactive” in each case. For the same compound, the Potency entry in assay [13] and in [11] was “inactive” each time. In addition, the result in [4] was inactive. Besides, the Potency was 7.96 µM (active) in assay [8], 35.6 µM (active) in assay [9] and 22.4 µM (active) in assay [10].

As for `CC1C2CC(CC2C2CCCC(O)C2)C1(C)C` (centres undefined), the Potency entry in assay [12], in [5], in assay [6] and in [7] was “inactive” each time. The Potency in [3] was 68.6 µM (active); in assay [8] it was 35.6 µM (active); in [9], 35.6 µM (active); in assay [13] it was 24.5 µM (active). Further, the call in assay [4] was inactive.

Consider `Oc1cc(O)c(Cl)cc1Cl`, for which the Potency entry in assay [1], in [2], in assay [3], in [5], in assay [6] and in assay [8] was “inactive” in each case. The Potency entry in [13] is “inactive”. For the same compound, in assay [4], the outcome was inactive. Further, the Potency in [9] was 40.9 µM (active); in assay [10], 18.3 µM (active); in [11] it was 36.5 µM (active).

Turning to `CN(C)CCOC1=Cc2ccccc2Sc2ccc(Cl)cc21`, the Potency result in [12], in assay [5], in assay [6], in [8] and in assay [9] was “inactive” throughout. Moreover, the call in [4] was inactive. Also, the Potency in assay [7] was 4.36 µM (active); in [10], 18.2 µM (active).

For `O=C1OCCN1/N=C/c1ccc([N+](=O)[O-])o1`, the Potency result in assay [12], in assay [2], in assay [5], in [6] and in [15] was “inactive” in each case. The compound was called inactive in [4]. Besides, the max activation in [14] was -6.39%.

Regarding `N#C[C@@H]1C[C@@H]2C[C@@H]2N1C(=O)[C@@H](N)C12CC3CC(CC(O)(C3)C1)C2`, the Potency entry in assay [1], in assay [2], in assay [3], in assay [5], in assay [6] and in [8] was “inactive” in each case. In addition, the Potency entry in [9], in [10] and in [11] was “inactive” throughout. Further, in [4], the call was inactive. The Potency in [7] is 38.9 µM (active).
